Most compounds without a hit are left out; they make up all but 12% or so of the library.
G9a inh = inhibitors of human histone lysine methyltransferase G9a; G9a H3K9 monomethylation, AlphaScreen, 2 h; Potency, µM (highest dose often 102 µM), for the others: at the highest dose activity, negative = inhibition, usual class: inhibitors; 350,000 tested, 8.8% active; also: potency is read from the fitted curve at half-maximal effect; % is scaled to controls: 0 for no effect and ±100 for the full control effect; nearly all actives have a fitted effect of over 75% in size
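Readings reflect AlphaScreen signal from monomethyl-H3K9 antibody detection. HMT at 20 nM; substrate b-H3K9 500 nM; cofactor SAM 20 uM; 2 h RT reaction; compounds tested as titrations in qHTS with 15 min preincubation.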
PLK1 PBD block = PLK1 (human) polo-box domain binding inhibition; P53350; Plk1 PBD binding of FITC phosphopeptide, fluorescence polarization; Potency, µM, without a hit: max response, negative = inhibition, actives largely listed as inhibitors; 360,000 tested, 2.8% active; also: potency is read from the fitted curve at half-maximal effect; series mostly up to about 57 µM; % is scaled to controls: 0 for no effect and ±100 for the full control effect; nearly all actives have a fitted effect of over 65% in size
PI5P4K alpha inh = inhibitors of human PI5P4K alpha | max response, % | 330,000 tested, 1.2% active | PI5P4Kalpha enzyme, ADP-Glo luminescence, 60 min; active compounds read low; active = max response of -50% or lower; inconclusive = between -30% and -50%; inactive = -30% or higher; also: value at the top dose of about 77 µM; % is scaled to controls: 0 for no effect and ±100 for the full control effect
Target sequence (P48426 whole entry, looked up): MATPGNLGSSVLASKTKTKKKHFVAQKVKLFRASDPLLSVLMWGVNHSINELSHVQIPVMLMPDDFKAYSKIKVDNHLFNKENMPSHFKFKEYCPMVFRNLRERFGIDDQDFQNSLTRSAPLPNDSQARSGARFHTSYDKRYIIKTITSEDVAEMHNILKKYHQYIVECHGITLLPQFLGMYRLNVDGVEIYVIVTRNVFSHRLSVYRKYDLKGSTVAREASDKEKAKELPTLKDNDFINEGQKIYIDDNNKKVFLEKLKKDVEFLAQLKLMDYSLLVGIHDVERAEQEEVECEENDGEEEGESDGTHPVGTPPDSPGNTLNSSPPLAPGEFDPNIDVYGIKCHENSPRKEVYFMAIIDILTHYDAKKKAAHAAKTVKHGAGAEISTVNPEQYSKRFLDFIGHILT
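Reactions run in 0.038 M HEPES pH 7.4, 0.28 mM EGTA, 0.1% CHAPS and 5% DMSO, with PI5P4Kalpha, substrate, compound and 5 microM ATP final, one hour at room temperature. Readout is ADP-Glo luminescence.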
JMJD2A Tudor inh = inhibitors of human JMJD2A Tudor domain | O75164 | AlphaScreen JMJD2A-Tudor / H3K4me3 peptide binding | Potency, µM (doses to about 114 µM), for inactives: at the highest dose activity change, negative = inhibition, hits mostly inhibitors | 390,000 tested, 4.4% active | AID 504339; also: potency is read from the fitted curve at half-maximal effect; % is scaled to controls: 0 for no effect and ±100 for the full control effect; nearly all actives have a fitted effect of over 50% in size
BAZ2B block = BAZ2B (human) inhibition; Q9UIF8; AlphaScreen BAZ2B-H3K14Ac peptide displacement; Potency, µM (series often up to 114 µM), inactives show at the highest dose activity change, negative = inhibition, actives largely listed as inhibitors; 360,000 tested, 4.4% active; AID 504333; also: potency is read from the fitted curve at half-maximal effect; % is scaled to controls: 0 for no effect and ±100 for the full control effect; nearly all actives have a fitted effect of over 60% in size
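Multi-concentration screen (max 110 uM) measuring displacement of acetylated histone H3 peptide from BAZ2B by AlphaScreen, using 50 nM protein, 50 nM peptide and 10 ug/mL streptavidin donor plus Ni-chelate acceptor beads.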
HP1b binding inh = inhibitors of HP1-beta chromodomain binding to methylated histone tails | P83916 | AlphaScreen HP1-beta / biotin-H3K9me3 peptide binding | Potency, µM (titrated, usually from 114 µM), for the others: at the highest dose activity change, negative = inhibition, hits mostly inhibitors | 390,000 tested, 0.56% active; also: potency is read from the fitted curve at half-maximal effect; nearly all actives have a fitted effect of over 70% in size
Target sequence (P83916 whole entry, looked up): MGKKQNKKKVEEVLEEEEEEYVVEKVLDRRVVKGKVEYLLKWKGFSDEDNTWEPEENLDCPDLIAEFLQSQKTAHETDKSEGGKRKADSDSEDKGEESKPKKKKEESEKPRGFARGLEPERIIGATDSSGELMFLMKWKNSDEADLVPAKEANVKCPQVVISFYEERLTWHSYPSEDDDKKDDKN
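AlphaScreen: HP1-beta (50 nM) preformed 30 min with biotin-H3(1-18)K9me3 peptide (50 nM) in PBS pH 7.4, 0.01% Tween-20. Compound added for 30 min at RT, then streptavidin donor/nickel chelate acceptor beads (10 ug/mL) for 30 min.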
* marks the source's active call; other numbers are inactive results; ? = inconclusive; / = no result shown; ! = not confirmed by another sample; [ ] = another dose, or the depositor's remark. Unless noted, calls follow the shape of the dose curve; as a rule, active = well fitted curve in the direction sought with a large enough effect; inconclusive = small, poorly fitted or top-dose-only effect, or another doubt; inactive = no such curve, though single readings can be large; an effect the other way counts as inactive or inconclusive.

SMILES	G9a inh	PLK1 PBD block	PI5P4K alpha inh	JMJD2A Tudor inh	BAZ2B block	HP1b binding inh
CN(C)Cc1ccccc1-c1nc(N(C)C)c2ccccc2n1	7.0%[0.501 µM]	/	/	/	/	/
CCCN=C1N/C(=C\c2ccco2)C(=O)N1c1ccccc1	?	-6.8%	-0.2	-19.0%	-8.0%	23.1%
C/C(=N\NC(=O)c1ccncc1)c1cccc(NC(=O)c2ccc(Cl)s2)c1	17.1%	4.9%	1.3	-7.6%	-22.6%	24.5%
CCOc1ccc(Br)cc1CNc1ccc2c(c1)OCCO2	-137.9%[59 µM]	-2.1%	13.8	28.2µM*	25.1µM*	50.1µM*
COC1=CC(=O)OC(c2cccc(C#N)c2)C1 (configuration not stated)	/	-3.3%	-3.1	/	/	/
NNC(=O)CSc1c(-c2ccccc2)c2cc(Cl)ccc2[nH]c1=O	5.9%[2.33 µM]	-26.4%	6.0	-7.7%	-11.5%	34.1%
O=C(CSc1ncccn1)Nc1ccc2c(c1)OCO2	/	1.3%	-14.2	-17.9%	/	5.1%[57 µM]
Cn1c(NCc2cccnc2)nc2cc(-c3cccc(C(=O)NCCO)c3)sc2c1=O	/	-2.2%	-8.6	/	/	/
CC(=O)OCC1=C(C(=O)O)N2C(=O)[C@@H](NC(=O)Cc3cccs3)[C@H]2SC1	7.52µM*!	?	?	79.4µM*	50.1µM*	-10.5%
O=S(=O)(c1ccc(Cl)cc1)c1nc(-c2cccs2)oc1N1CCCCC1	14.1µM*	/	/	?	14.1µM*	?
Cc1ccc(-c2cc(-c3n[nH]c(=S)n3C)c3ccccc3n2)cc1	2µM*	?	-26.4	?	?	-29.8%
COc1ccc(NS(=O)(=O)c2cc(C(=O)N3CCN(C/C=C/c4ccccc4)CC3)ccc2C)cc1	14.1µM*	-7.7%	3.6	?	50.1µM*	-10.0%
Cc1noc(C)c1NC(=O)Nc1ccc2c(c1)C(=O)N([C@H](C)CO)C[C@H](C)[C@@H](CN(C)C(=O)Nc1ccc3c(c1)OCO3)O2	/	-3.3%	5.6	-19.6%	/	6.8%
Cc1c(Cl)cccc1-c1ccc(CNCCSc2nnnn2-c2ccccc2)o1	-33.3%[59 µM]	/	/	2.8%	?	3.2%
CN(C)c1ccc(C(=O)c2ccc(N(C)C)c(N)c2)cc1N	79.4µM*	5.2%	-1.2	56.2µM*	50.1µM*	?
COc1ccccc1C(=O)NNc1ncc(C)s1	39.8µM*	?	-11.8	-18.6%	-31.2%	32.6%
Cc1ccc(S(=O)(=O)NNC(=O)Cc2cccn2C)cc1	?	2.2%	-4.0	2.7%	?	39.6%
COc1ccc(C(=O)Nc2ccc(Cn3ccnc3)cc2)cc1OC	1.3%	-3.3%	-9.4	-8.2%	-36.6%	36.9%
COc1ccc(CNc2ccccc2C(=O)NCc2ccccc2)cc1COc1ccc(NC(C)=O)cc1	/	/	/	?	/	9.9%
O=C(Cc1ccc(Cl)c(Cl)c1)NNC(=S)NCC1CCCO1 (configuration not stated)	21.9%[0.501 µM]	-29.2%	-0.7	-17.6%	-0.2%	52.3%
CC1(CCC(=O)N2CCCC(N3CCN(c4ccc(F)cc4)CC3)C2)CC1 (configuration not stated)	10.0%	-3.4%	4.7	-16.0%	-18.1%	14.1%
Cc1cn(C)c(CC(=O)NCc2ccccc2Cl)c1C(=O)O	0.8%[59 µM]	/	/	-28.7%	-9.3%	20.2%
CCc1ccc(N(CC)C(=O)Cn2nc(Cc3cccnc3)c3ccccc3c2=O)cc1	0.7%[59 µM]	/	/	-30.1%	-21.1%	22.4%
N#C/C(C(=O)Nc1ccc(Cl)cc1)=C(/S)Nc1ccccc1	1.58µM*	3.36µM*	-87.1*	20µM*	20µM*	?
Cc1ccc(N(CC(C)C)S(=O)(=O)c2nnc(NC(=O)c3cccs3)s2)cc1	14.8%[59 µM]	/	/	29.3%	12.6%	64.0%
SMILES	G9a inh	PLK1 PBD block	PI5P4K alpha inh	JMJD2A Tudor inh	BAZ2B block	HP1b binding inh
CCN1CCN(c2ncnc3c2sc(=S)n3-c2ccccc2)CC1	50.1µM*	-17.6%	-1.4	-20.4%	3.2%	34.3%
CN(C)c1cccc(CNC(=O)c2ccc3sc([C@@H]4O[C@H](CO)[C@H](O)[C@H](O)[C@H]4O)nc3c2)c1	/	-1.8%	-6.3	/	/	/
COc1cc(N=Nc2ccc3ccccc3c2)ccc1O	-46.6%[12.7 µM]	4.1%	43.8	39.8µM*	25.1µM*	?
CCOC(=O)C1CCCN(C(=O)CCNS(=O)(=O)c2ccc3c(c2)CCC(=O)N3)C1 (configuration not stated)	-3.5%	16.8µM*	-13.3	?	4.5%	?
Nc1ccc(Oc2ccc3nc(-c4ccccc4)c(-c4ccccc4)nc3c2)cc1	/	-9.0%	68.5	?	?	-10.7%
CCOc1cc(C=NN=C2c3ccccc3-c3ccccc32)ccc1O	/	2.4%	44.9	25.1µM*	/	50.1µM*
Cc1nn(-c2ccccc2)c(N2CCCCC2)c1/C=N/NC(=O)c1ccncc1	-7.0%[59 µM]	-8.8%	-14.9	-17.8%	?	19.5%
CC1CCC(=NNS(=O)(=O)c2ccc([N+](=O)[O-])cc2)CC1 (configuration not stated)	/	-12.5%	-1.8	-14.7%	/	-0.3%
COCCNc1nc(N2CCCCC2)c2cnn(C)c2n1	-11.7%	-7.5%	2.9	-9.5%	-19.0%	7.4%[57 µM]
O=C1N(Cc2cccc(Cl)c2)C[C@@H]2C[C@@H](c3c[nH]c4ccccc34)N3CCC[C@@]123	35.5µM*	17.5%	-7.0	?	-31.2%	-29.7%
Cc1ccccc1-c1cc(-c2ccccc2O)n[nH]1	6.5%[12.7 µM]	3.36µM*	-13.6	-29.8%[11.4 µM]	5.0%	?
Cc1ccc(OCc2nc3ccccc3n2Cc2ccccc2Cl)cc1	8.4%[59 µM]	/	/	8.7%	4.4%	27.6%
CN(C)CCN(C(=O)CCS(=O)(=O)c1ccccc1)c1nc2cc3c(cc2s1)OCO3	/	-14.8%	-6.9	?	-15.7%	-1.3%
Cc1ccc(/C([O-])=C(/C(=S)Nc2ccc(SC(F)F)cc2)[n+]2ccccc2)cc1[N+](=O)[O-]	22.4µM*	-25.6%	-2.7	?	?	-20.7%
Cc1ccc(-c2ccc3nnc(SCC(N)=O)n3n2)cc1	44.7µM*	-6.1%	2.5	2.4%	-11.0%	39.1%
CC1(C)CC(=O)C2=C(C1)Nc1ccccc1N(C(=O)C1CC1)C2c1ccco1 (configuration not stated)	12.4%[12.7 µM]	9.47µM*	-10.6	?	-14.6%	-7.4%

High-throughput results from PubChem BioAssay.
